Results as given in PubChem BioAssay (NCI).
About 83,000 compounds went through this panel and 20% of them were active in at least one assay; those are over-represented in the sample as a whole.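 Activity criterion: percent growth below 10, measured after cells in 96-well plates were exposed to a single compound concentration for 48 hours.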 A number with no mark means an inactive call. Active and inactive are the calls of the source.

Columns and labels:
Test in all cases: NCI-60 one-dose screen, 48 h (100 = growth as untreated, 0 = no growth, -100 = all killed)
Settings in all cases: 10 µM unless noted
SR leukemia = system: SR leukemia
RPMI-8226 leukemia = system: RPMI-8226 leukemia
OVCAR-8 ovarian = system: OVCAR-8 ovarian
OVCAR-5 ovarian = system: OVCAR-5 ovarian
OVCAR-4 ovarian = system: OVCAR-4 ovarian
SK-OV-3 ovarian = system: SK-OV-3 ovarian
IGROV1 ovarian = system: IGROV1 ovarian
OVCAR-3 ovarian = system: OVCAR-3 ovarian
NCI/ADR-RES ovarian = system: NCI/ADR-RES ovarian
T-47D breast = system: T-47D breast
BT-549 breast = system: BT-549 breast
SW-620 colon = system: SW-620 colon
MCF7 breast = system: MCF7 breast
HCT-116 colon = system: HCT-116 colon
HCC-2998 colon = system: HCC-2998 colon
KM12 colon = system: KM12 colon
HS 578T breast = system: HS 578T breast
MDA-MB-435 melanoma = system: MDA-MB-435 melanoma

SMILES	growth (SR leukemia)	growth (RPMI-8226 leukemia)	growth (OVCAR-8 ovarian)	growth (OVCAR-5 ovarian)	growth (OVCAR-4 ovarian)	growth (SK-OV-3 ovarian)	growth (IGROV1 ovarian)	growth (OVCAR-3 ovarian)	growth (NCI/ADR-RES ovarian)	growth (T-47D breast)	growth (BT-549 breast)	growth (SW-620 colon)	growth (MCF7 breast)	growth (HCT-116 colon)	growth (HCC-2998 colon)	growth (KM12 colon)	growth (HS 578T breast)	growth (MDA-MB-435 melanoma)
NC(=O)[C@@H]1CC2CCC1C2 (stereo partly specified)	90.6%	93.3%	108%	95%	106%	101%	110%	93.4%	121%	113%	94.2%	94%	103%	101%	121%	102%	–	–
CC(=O)n1c(/C(C#N)=C/c2ccc(N(C)C)cc2)cc2ccccc21	26.8%	16.2%	40.3%	60.7%	76.8%	34.8%	40.3%	8.84% (active)	16.7%	35.8%	17.7%	24.6%	20.1%	27.7%	50.5%	31.6%	11.9%	–
COc1cc(-c2nc(-c3ccccc3)c(-c3ccccc3)[nH]2)cc(OC)c1O	4.48% (active)	0.561% (active)	-0.964% (active)	75.3%	-36.5% (active)	-0.937% (active)	22.3%	-80.9% (active)	–	6.06% (active)	11.5%	-37.2% (active)	–	–	-55.2% (active)	-52.9% (active)	9.67% (active)	-23.2% (active)
O=C(/C(=C(\C(=O)c1ccccc1)c1ccccc1)c1ccccc1)c1ccccc1	31.6%	18.7%	41.6%	100%	55.8%	82.5%	69%	40.8%	45.4%	–	–	38.5%	42.6%	14.1%	52%	17.1%	76.6%	73.6%
COC1=C(Br)C(=O)C(OC)=C(Br)C1=O	42.7%	101%	105%	113%	96.8%	110%	111%	91%	104%	106%	95.9%	–	83%	90.1%	114%	101%	–	105%
N=c1ccc2nc3c(cc(N)c4ccccc43)oc-2c1	-41% (active)	-49.3% (active)	-54.1% (active)	-100% (active)	-100% (active)	-96.3% (active)	-29.4% (active)	-90.1% (active)	-57.7% (active)	-80.1% (active)	-13.2% (active)	-79.6% (active)	-62.3% (active)	-96.1% (active)	-96.8% (active)	-94.9% (active)	-23.3% (active)	–
COC(=O)[C@]12CC[C@@H](C)[C@H](C)[C@@H]1C1=CC[C@@H]3[C@@](C)(CC#N)C4=C(C[C@@]3(C)[C@]1(C)CC2)OC[C@]4(C)C=O	2.49% (active)	2.46% (active)	5.29% (active)	-48.3% (active)	10%	0.91% (active)	22.9%	-59.6% (active)	-11.3% (active)	-9.08% (active)	-15.2% (active)	0.614% (active)	-10.2% (active)	3.7% (active)	-45.3% (active)	4.23% (active)	-0.493% (active)	–
O=C(NO)c1ccc(Cn2c(=O)n(-c3ccccc3)c(=O)c3ccccc32)cc1	7.9% (active)	14.8%	-6.49% (active)	62.2%	18.7%	26.3%	33.5%	24.2%	101%	14.1%	32.4%	0.142% (active)	33.2%	-53.1% (active)	54.1%	-7.84% (active)	57.8%	–
CC(=O)O[C@@H]1CCN2C(=O)N(C)c3ccccc3[C@@H]2C1	93.3%	104%	109%	96.5%	107%	101%	105%	122%	104%	92.8%	108%	113%	94.6%	102%	104%	116%	116%	–
COc1cnc2c(c1)C(=O)c1c-2n(CCCN2CCN(CCO)CC2)c(=O)c2cc([N+](=O)[O-])ccc12	-12.5% (active)	44.6%	52.5%	132%	79.4%	54.8%	74.2%	84.4%	111%	64.4%	65.6%	–	–	-87.6% (active)	80%	32.4%	84.9%	40.8%
[B-][N+](CC)(CC)c1ccccc1	74.7%	108%	112%	86.9%	103%	109%	112%	112%	110%	102%	99.3%	109%	95.9%	100%	105%	105%	120%	–
CN(C)c1ccc(N)c2ccccc12	55%	68.8%	74.6%	75.4%	27.7%	85.2%	65.1%	-15.6% (active)	77.2%	80.2%	80.4%	–	–	6.65% (active)	50.2%	62.7%	–	-91.3% (active)
O=C(CI)Nc1ccc(O)c2ccccc12	-1.5% (active)	-18.8% (active)	-22.9% (active)	18.5%	26.6%	77.5%	-15.5% (active)	-29.5% (active)	-15.1% (active)	-52% (active)	44.1%	-68.9% (active)	0.823% (active)	-59.5% (active)	82.4%	64.8%	33.2%	–
Cc1ccc(-c2nn(Cc3cn(-c4cc(C)nc5ccccc45)nn3)c3ncnc(N)c23)cc1	61.6%	35.6%	62.5%	57.9%	51.7%	56.5%	15.5%	53.1%	59.7%	19.6%	64.4%	82.4%	34.6%	53.8%	76.4%	74.4%	18.2%	–
c1ccc(C2Cc3ccccc3C2=NC2CCCCC2)cc1 (stereo unspecified)	91.1%	100%	107%	90.8%	102%	110%	112%	121%	113%	93.5%	88.3%	119%	–	96.9%	108%	112%	113%	–
CCN(CC)CCCCCNc1cc(OC(=O)c2ccccc2)cc2cccnc12	-38.1% (active)	100%	121%	121%	80.9%	108%	105%	51.6%	99.3%	76.6%	97.2%	80.8%	134%	–	104%	81.3%	103%	–
Nc1c2c(nc3ccc(Br)cc13)CC(c1ccccc1)CC2=O (stereo unspecified)	27.1%	17.8%	44.7%	49.2%	68.7%	63.6%	36.7%	14.7%	11%	43.1%	42.9%	26.1%	21.1%	31.9%	62.9%	24.7%	30.9%	–
CC(=O)c1c(C)[nH]c(-c2nc3ccc(N4CCN(C)CC4)cc3[nH]2)c1-c1ccc(N(C)C)cc1	33%	0.258% (active)	43.7%	41.6%	37.2%	12.6%	15.6%	34.6%	34.2%	23.8%	51.6%	56.8%	8.22% (active)	23.2%	30.3%	37.2%	21.1%	–
